Results with a measured potency or affinity are listed apart. Calls of active or inactive are those of the source.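 Rule for the calls: active = a dose-response curve fit returns a half-maximal inhibitory concentration, extrapolated values included; inactive = the fit returns no such concentration.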
Molecular target: HMG-CoA reductase [Enterococcus faecalis] (UniProt Q9FD70)
Assay: class II HMG-CoA reductase inhibition potency – biochemical, Enterococcus faecalis, confirmation (AID 1233)

SMILES	outcome
O=C(COC(=O)C1CCC(=O)N1)Nc1ccc(Br)cc1 (stereo not drawn)	inactive
CCc1nnc(NC(=O)CN2CCN(c3nc(-c4ccccc4)cs3)CC2)s1	inactive
CCCCOC(=O)c1nc[nH]c1C(=O)OCCCC	inactive
CCCCNC(=O)c1ccccc1NC(=O)CCSc1ccccc1	inactive
O=C(Nc1ccccc1)Nc1ccc2ocnc2c1	inactive
Cc1ccc(C)c(N=Cc2ccc(-c3ccc([N+](=O)[O-])cc3)o2)c1	inactive
O=C(COC(=O)CCc1c[nH]c2ccccc12)NC1CCS(=O)(=O)C1 (stereo not drawn)	inactive
COc1cccc(Nc2nc(C)cc(C)c2C#N)c1	inactive
COc1ccc2ccc(=O)oc2c1	inactive
CCOC(=O)c1c(C)nc2ccc(C)cn12	inactive
COc1ccc(/C=C/C(=O)NCCNC(=O)c2ccccc2)cc1OC	inactive
COc1ccc(Cc2noc(-c3ccccc3)n2)cc1OC	inactive
Cn1nc([N+](=O)[O-])nc1Sc1nnnn1-c1ccc(C(=O)O)cc1	inactive
CCCCCCNC(=O)C(=O)NCCc1ccc(Cl)cc1	inactive
O=C(COC(=O)c1ccncc1)Nc1ccccc1	inactive
COc1ccc(C)cc1NC(=O)COC(=O)C1CCN(C(=O)c2ccc(Cl)cc2)CC1	inactive
NC(=O)c1ccc2nc(NC(=O)c3ccc(N)cc3)sc2c1	inactive
N#Cc1c2c(c(-c3ccccc3Cl)[nH]c1=S)CCCC2	inactive
CC(C)(C)c1ccc(C(=O)Nc2ccc(NC(=O)c3ccco3)cc2)cc1	inactive
CCN(CC)S(=O)(=O)c1cccc(C(=O)N[C@H](C(=O)Nc2nc3ccccc3s2)C(C)C)c1	inactive
CSc1ccccc1C(=O)NCc1ccccc1	inactive
OCC1CCCN(C(=S)Nc2ccc(Nc3ccccc3)cc2)C1 (stereo not drawn)	inactive
COc1cc(-c2nnc(SC/C=C/c3ccccc3)n2N)cc(OC)c1OC	inactive
COc1ccc(NC(=O)c2ccc3c(c2)n(C)c(=O)n3C)cc1	inactive
CC(C)OC(=O)NC(C)(C)COC(=O)Nc1cccc(Cl)c1	inactive
CO/N=C/c1ccc(N2CCCC2)c([N+](=O)[O-])c1	inactive
CN(Cc1nc(-c2cnccn2)no1)C1CC(C)(C)NC(C)(C)C1	inactive

SMILES	outcome
COC(=O)C(C(=O)OC)c1ccc(N)cc1	inactive
O=C(Nc1ccc(Oc2ccccc2)cc1)c1ccc(Cn2c(=O)[nH]c3ccsc3c2=O)cc1	inactive
Cc1ccccc1-n1nc(C)c2cc(C(=O)N3CCN(S(=O)(=O)c4ccc(F)cc4)CC3)sc21	inactive
O=C(C1c2ccccc2C(=O)N2CCc3ccccc3C12)N1CCN(Cc2ccccc2)CC1 (stereo not drawn)	inactive
O=c1[nH]ncc2c3ccccc3n(Cc3cccc(Cl)c3)c12	inactive
Cc1c(NS(=O)(=O)c2ccc3c(c2)Cc2ccccc2-3)c(=O)n(-c2ccccc2)n1C	inactive
COC(=O)C1=C(CSc2nc3c(cc2C#N)CN(C)CC3)OC(N)=C(C#N)C1c1ccc(F)cc1 (stereo not drawn)	inactive
Cc1ccc(Cn2nnc3c(=O)n(CC(=O)NCc4ccco4)cnc32)cc1	inactive
CC1CN(C(=O)c2ccncc2)CC(C)O1 (stereo not drawn)	inactive
CN(C=O)CP(=O)(O)CN1CCCCC1	inactive
CC(C)(C)C1(O)CC(C(F)(F)F)=NN1C(=O)CCCc1ccccc1 (stereo not drawn)	inactive
Cc1nn(Cc2ccc(Cl)cc2)c(Cl)c1/C=N/NC(=O)CNc1ccccc1F	inactive
O=C(/C=C/c1cccs1)c1ccc(NC(=O)c2ccccc2F)cc1	inactive
COC(=O)c1sccc1-c1ccc(C(=O)Nc2cccnc2)o1	inactive
COc1ccc(Nc2nc3c(C)cccn3c(=O)c2C=NCc2ccccc2)cc1	inactive
CCOc1cccc2cc(C(N)=O)c(=NCc3ccccc3)oc12	inactive
NNC(=O)C1CC1c1ccc(Cl)cc1 (stereo not drawn)	inactive
Brc1ccc(/C=N/Nc2ncnc3c2cnn3Cc2ccccc2)cc1	inactive
O=C(Cn1cccc1C(=O)c1ccccc1)NCc1ccco1	inactive
Cc1ccc(S(=O)(=O)N(C)C)cc1NC(=O)COC(=O)CCC(=O)c1cccs1	inactive
Cc1ccc(Cl)cc1N=C(N)N=C(N)N	inactive
CCOc1ccc(/C(O)=C2/C(=O)C(=O)N(CC3CCCO3)C2c2ccco2)cc1 (stereo not drawn)	inactive
O=C(Nc1cccnc1)c1ccc(COc2ccccc2Cl)o1	inactive
OCc1ccccc1CNCc1ccccc1	inactive
CCOC(=O)C(CC)n1cnc2c(nnn2-c2ccc(OC)cc2)c1=O (stereo not drawn)	inactive
O=C(Nc1ccc2c(c1)OCO2)c1noc2c1CCCCC2	inactive

From PubChem BioAssay AID1233 (SRMLSC, 2008)
